# Reference: PMC7862700, “An all-to-all approach to the identification of sequence-specific readers for epigenetic DNA modifications on cytosine”
# Columns and labels:
# Assay in all cases: DAPPL (digital affinity profiling via proximity ligation, sequencing); 10 mM Tris-HCl pH 7.5, 50 mM NaCl, 1 mM DTT, 4% glycerol, room temperature, 30 min; GST-TFs on glutathione beads, 16-mer random dsDNA library, 0.1% formaldehyde crosslink after washing; high values mean tight binding
# Settings in all cases: protein: recombinant; tags: N-terminal GST; dsDNA, one strand shown
# FLI1 = target: T1, FLI1 (Homo sapiens, UniProt Q01543 1-452)
# T1 sequence: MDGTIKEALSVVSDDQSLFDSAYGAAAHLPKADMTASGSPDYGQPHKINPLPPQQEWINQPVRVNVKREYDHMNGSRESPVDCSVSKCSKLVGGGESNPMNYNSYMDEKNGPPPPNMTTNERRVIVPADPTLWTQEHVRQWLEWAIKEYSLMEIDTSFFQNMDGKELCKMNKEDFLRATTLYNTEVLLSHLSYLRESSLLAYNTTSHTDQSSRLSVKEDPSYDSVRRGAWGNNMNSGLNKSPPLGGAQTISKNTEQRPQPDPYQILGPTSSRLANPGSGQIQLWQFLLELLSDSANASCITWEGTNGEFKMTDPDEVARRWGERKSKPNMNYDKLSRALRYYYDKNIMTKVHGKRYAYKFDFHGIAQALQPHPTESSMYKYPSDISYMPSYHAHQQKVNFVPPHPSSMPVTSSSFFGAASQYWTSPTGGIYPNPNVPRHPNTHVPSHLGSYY
# Summary of the method: (§1)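 Pools were built from human transcription factors expressed in yeast as GST fusions, captured on glutathione beads and DNA-barcoded, along with a tag-only sample. Incubation with 200 nmole of a 16-mer random double-stranded DNA library lasted 30 min at room temperature in Tris/NaCl/DTT/glycerol buffer, and was followed by washing, 0.1% formaldehyde crosslinking, proximity ligation, PCR amplification and Illumina NextSeq500 sequencing. Binding signal is the quotient of each hexamer's read frequency for a factor and its frequency for the tag-only sample.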
# ELK1 = target: T2, ELK1 (Homo sapiens, UniProt P19419 1-428)
# T2 sequence: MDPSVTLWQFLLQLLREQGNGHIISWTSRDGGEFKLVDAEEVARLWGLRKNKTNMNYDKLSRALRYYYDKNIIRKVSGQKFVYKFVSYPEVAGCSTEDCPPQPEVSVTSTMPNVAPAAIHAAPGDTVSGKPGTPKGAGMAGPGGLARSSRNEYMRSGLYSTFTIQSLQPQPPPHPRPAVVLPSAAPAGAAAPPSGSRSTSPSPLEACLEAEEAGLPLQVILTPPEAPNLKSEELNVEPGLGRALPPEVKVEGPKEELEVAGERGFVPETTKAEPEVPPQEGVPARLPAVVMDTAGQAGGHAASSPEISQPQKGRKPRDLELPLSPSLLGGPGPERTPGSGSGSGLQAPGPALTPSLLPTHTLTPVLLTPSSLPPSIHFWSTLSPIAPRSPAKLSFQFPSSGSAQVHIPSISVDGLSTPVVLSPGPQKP
# Summary of the method: as §1
# GABPA = target: T3, GABPA (Homo sapiens, UniProt Q06546 1-454)
# T3 sequence: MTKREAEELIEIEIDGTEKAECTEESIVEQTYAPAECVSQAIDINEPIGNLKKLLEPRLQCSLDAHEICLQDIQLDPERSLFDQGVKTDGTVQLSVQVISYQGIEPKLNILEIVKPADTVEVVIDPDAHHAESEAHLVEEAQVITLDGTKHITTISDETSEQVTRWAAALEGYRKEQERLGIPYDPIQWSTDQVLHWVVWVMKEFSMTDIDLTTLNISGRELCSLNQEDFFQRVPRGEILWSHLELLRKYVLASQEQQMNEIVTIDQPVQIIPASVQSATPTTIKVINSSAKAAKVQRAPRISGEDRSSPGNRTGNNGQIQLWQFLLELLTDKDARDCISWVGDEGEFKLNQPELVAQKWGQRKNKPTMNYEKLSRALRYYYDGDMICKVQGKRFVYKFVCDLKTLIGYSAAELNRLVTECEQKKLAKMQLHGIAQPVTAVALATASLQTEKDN
# Summary of the method: as §1
# ERG = target: T4, ERG (Homo sapiens, UniProt P11308 1-479)
# T4 sequence: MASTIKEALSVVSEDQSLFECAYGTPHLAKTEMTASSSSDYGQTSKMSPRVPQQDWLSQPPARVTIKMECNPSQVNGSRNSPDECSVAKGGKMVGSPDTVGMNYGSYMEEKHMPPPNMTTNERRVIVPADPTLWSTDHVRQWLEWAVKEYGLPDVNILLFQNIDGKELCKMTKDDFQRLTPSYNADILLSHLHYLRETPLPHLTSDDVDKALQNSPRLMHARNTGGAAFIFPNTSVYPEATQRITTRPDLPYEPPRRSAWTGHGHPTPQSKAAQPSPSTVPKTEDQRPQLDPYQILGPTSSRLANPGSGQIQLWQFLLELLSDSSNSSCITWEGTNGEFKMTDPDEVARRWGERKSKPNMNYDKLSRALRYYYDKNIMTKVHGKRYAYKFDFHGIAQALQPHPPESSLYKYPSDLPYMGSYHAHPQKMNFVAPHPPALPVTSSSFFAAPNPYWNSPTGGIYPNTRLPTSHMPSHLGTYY
# Summary of the method: as §1
# ELF1 = ELF1 (Homo sapiens, UniProt P32519 1-619)
# Summary of the method: as §1
# EHF = target: T5, EHF (Homo sapiens, UniProt Q9NZC4 1-300)
# T5 sequence: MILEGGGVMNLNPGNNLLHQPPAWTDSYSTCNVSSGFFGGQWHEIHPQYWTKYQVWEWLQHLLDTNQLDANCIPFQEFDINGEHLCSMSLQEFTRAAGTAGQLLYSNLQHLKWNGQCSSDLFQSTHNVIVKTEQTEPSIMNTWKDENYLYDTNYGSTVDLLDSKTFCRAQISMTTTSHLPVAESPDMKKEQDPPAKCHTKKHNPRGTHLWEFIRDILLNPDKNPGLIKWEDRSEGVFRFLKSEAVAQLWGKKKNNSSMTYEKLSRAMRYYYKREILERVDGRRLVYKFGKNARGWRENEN
# Summary of the method: as §1
# SPI1 = SPI1 (Homo sapiens, UniProt P17947 1-270)
# Summary of the method: as §1
# ELK3 = target: T6, ELK3 (Homo sapiens, UniProt P41970 1-407)
# T6 sequence: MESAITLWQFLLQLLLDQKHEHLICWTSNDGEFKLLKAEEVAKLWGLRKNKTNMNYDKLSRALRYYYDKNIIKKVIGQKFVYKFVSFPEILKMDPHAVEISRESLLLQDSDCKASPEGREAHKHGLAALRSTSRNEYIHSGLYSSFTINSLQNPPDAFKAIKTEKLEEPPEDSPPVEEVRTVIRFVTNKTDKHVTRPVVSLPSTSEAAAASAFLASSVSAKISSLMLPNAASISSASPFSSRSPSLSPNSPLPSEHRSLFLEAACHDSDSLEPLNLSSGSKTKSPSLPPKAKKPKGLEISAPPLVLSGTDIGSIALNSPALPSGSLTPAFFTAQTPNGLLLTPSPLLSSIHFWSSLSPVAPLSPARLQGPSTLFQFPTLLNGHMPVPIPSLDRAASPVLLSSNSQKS
# Summary of the method: as §1
# ETV5 = ETV5 (Homo sapiens, UniProt P41161 1-510)
# Summary of the method: as §1
# ELF4 = ELF4 (Homo sapiens, UniProt Q99607 1-663)
# Summary of the method: as §1
# ELF3 = target: T7, ELF3 (Homo sapiens, UniProt P78545 1-371)
# T7 sequence: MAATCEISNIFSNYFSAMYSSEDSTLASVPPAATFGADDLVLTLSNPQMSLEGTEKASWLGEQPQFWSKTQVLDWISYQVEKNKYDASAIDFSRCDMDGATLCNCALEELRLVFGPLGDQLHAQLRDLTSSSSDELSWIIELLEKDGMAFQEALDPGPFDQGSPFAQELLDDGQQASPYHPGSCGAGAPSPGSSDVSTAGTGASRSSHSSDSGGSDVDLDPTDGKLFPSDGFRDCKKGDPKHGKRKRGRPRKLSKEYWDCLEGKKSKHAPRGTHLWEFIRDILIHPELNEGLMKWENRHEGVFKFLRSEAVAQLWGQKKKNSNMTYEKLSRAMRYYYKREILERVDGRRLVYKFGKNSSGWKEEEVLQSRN
# Summary of the method: as §1
# ETV1 = ETV1 (Homo sapiens, UniProt P50549 1-477)
# Summary of the method: as §1
# ERF = target: T8, ERF (Homo sapiens, UniProt P50548 1-548)
# T8 sequence: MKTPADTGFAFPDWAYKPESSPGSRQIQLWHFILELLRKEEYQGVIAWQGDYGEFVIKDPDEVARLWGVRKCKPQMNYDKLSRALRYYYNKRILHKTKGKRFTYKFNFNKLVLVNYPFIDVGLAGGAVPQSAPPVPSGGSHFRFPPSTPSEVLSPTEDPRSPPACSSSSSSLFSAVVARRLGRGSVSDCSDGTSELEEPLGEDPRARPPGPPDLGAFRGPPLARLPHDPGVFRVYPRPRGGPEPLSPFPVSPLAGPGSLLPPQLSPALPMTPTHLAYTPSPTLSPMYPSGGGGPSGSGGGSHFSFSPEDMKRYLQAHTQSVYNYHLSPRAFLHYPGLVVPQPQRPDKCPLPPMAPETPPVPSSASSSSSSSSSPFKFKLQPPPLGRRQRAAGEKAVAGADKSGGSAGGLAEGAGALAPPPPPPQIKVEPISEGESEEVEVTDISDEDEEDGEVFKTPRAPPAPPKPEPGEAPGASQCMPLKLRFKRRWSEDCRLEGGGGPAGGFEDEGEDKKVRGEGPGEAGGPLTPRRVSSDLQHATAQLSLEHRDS
# Summary of the method: as §1
# ETV3L = target: T9, ETV3L (Homo sapiens, UniProt Q6ZN32 1-361)
# T9 sequence: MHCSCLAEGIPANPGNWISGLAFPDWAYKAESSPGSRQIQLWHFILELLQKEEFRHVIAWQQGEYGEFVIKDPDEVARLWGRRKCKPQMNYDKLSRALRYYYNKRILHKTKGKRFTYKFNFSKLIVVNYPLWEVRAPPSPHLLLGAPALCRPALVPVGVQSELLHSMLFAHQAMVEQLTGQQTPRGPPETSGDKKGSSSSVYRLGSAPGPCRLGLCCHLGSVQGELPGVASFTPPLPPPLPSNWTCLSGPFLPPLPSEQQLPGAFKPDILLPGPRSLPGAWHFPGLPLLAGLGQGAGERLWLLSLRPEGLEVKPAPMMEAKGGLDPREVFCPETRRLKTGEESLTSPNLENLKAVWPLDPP
# Summary of the method: as §1
# ETS2 = target: T10, ETS2 (Homo sapiens, UniProt P15036 1-469)
# T10 sequence: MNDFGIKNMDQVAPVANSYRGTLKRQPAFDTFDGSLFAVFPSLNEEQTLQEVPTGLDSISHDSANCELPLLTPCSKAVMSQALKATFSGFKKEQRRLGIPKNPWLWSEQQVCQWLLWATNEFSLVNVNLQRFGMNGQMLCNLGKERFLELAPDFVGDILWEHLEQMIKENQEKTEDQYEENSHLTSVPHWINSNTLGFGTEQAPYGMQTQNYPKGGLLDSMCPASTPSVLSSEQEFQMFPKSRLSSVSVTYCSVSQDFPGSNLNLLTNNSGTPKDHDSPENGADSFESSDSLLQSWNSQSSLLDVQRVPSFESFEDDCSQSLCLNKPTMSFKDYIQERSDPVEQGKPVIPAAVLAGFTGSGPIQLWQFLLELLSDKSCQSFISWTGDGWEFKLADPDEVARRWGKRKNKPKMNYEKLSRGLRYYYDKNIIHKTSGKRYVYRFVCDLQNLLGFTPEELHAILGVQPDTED
# Summary of the method: as §1
# ETV7 = target: T11, ETV7 (Homo sapiens, UniProt Q9Y603 1-341)
# T11 sequence: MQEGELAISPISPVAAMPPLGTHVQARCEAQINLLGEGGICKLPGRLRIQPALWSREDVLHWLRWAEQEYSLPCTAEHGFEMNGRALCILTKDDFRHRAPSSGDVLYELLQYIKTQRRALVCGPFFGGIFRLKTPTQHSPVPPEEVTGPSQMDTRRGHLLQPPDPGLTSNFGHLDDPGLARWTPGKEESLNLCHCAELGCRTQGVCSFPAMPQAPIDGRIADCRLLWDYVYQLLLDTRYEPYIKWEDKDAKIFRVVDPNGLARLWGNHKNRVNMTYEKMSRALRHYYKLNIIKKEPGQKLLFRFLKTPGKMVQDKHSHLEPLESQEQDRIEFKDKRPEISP
# Summary of the method: as §1
# ETV3 = target: T12, ETV3 (Homo sapiens, UniProt P41162-2 1-143)
# T12 sequence: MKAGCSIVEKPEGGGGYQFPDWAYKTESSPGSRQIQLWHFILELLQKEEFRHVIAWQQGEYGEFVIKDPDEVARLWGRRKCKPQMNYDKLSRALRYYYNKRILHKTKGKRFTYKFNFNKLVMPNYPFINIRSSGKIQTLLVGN
# Summary of the method: as §1
# ETV6 = ETV6 (Homo sapiens, UniProt P41212 1-452)
# Summary of the method: as §1
# Chain of ETV6 (P41212 whole entry): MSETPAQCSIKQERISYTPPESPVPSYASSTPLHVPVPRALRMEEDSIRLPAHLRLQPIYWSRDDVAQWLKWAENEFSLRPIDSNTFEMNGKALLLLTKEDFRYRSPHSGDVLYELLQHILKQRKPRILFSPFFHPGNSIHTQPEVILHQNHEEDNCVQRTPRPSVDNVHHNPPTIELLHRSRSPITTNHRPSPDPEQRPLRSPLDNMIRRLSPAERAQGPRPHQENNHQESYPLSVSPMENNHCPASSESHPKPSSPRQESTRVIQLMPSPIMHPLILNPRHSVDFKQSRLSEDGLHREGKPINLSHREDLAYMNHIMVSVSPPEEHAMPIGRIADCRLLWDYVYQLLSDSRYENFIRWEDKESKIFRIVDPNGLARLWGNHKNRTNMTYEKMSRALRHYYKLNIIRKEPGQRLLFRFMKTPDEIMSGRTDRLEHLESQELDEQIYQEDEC
# Chain of ELF4 (Q99607 whole entry): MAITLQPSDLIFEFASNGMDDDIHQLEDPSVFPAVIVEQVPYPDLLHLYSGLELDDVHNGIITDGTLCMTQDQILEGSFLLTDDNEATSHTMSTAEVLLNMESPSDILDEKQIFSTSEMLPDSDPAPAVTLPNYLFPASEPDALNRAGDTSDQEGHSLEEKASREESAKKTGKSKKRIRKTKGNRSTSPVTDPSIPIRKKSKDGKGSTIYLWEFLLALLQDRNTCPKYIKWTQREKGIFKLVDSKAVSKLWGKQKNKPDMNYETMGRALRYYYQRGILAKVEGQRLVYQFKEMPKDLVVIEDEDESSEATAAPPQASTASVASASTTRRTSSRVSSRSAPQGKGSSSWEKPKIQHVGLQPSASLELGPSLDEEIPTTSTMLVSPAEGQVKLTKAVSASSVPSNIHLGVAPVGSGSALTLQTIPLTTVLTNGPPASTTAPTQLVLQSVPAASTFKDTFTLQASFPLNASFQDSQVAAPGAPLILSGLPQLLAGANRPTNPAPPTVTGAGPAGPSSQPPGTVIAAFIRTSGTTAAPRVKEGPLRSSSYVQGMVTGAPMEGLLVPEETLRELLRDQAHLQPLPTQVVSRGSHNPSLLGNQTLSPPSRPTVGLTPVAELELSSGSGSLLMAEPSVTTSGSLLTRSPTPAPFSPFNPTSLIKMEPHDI
# Chain of ELF1 (P32519 whole entry): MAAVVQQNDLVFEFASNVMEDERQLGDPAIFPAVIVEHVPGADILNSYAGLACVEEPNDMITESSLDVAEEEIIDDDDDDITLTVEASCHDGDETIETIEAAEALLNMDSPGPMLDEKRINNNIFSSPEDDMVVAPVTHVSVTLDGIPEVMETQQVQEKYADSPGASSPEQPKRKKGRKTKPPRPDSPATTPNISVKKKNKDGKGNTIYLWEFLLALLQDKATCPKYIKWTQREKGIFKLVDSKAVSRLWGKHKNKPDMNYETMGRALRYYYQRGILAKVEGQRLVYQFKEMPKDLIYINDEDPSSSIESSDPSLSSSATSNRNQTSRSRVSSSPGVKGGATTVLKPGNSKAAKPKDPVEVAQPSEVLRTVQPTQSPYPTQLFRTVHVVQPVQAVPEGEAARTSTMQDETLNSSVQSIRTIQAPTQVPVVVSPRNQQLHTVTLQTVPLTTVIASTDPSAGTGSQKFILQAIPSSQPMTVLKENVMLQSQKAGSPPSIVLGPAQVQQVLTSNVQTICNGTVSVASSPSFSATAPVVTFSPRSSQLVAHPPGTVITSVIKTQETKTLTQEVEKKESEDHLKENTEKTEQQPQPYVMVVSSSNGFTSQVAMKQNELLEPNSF
# Chain of ETV1 (P50549 whole entry): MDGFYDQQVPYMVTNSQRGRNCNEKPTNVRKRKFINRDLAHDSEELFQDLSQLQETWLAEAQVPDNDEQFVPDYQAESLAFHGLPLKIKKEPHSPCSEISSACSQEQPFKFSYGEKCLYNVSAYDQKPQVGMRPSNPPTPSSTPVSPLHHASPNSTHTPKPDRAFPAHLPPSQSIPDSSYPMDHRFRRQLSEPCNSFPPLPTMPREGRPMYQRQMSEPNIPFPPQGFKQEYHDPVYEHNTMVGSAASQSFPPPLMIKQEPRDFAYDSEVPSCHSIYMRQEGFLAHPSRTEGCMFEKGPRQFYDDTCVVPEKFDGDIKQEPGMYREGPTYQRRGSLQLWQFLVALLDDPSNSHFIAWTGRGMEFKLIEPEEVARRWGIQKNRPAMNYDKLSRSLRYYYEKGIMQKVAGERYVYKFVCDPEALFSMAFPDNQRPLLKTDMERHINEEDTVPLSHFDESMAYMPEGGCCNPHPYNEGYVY
# Chain of ETV5 (P41161 whole entry): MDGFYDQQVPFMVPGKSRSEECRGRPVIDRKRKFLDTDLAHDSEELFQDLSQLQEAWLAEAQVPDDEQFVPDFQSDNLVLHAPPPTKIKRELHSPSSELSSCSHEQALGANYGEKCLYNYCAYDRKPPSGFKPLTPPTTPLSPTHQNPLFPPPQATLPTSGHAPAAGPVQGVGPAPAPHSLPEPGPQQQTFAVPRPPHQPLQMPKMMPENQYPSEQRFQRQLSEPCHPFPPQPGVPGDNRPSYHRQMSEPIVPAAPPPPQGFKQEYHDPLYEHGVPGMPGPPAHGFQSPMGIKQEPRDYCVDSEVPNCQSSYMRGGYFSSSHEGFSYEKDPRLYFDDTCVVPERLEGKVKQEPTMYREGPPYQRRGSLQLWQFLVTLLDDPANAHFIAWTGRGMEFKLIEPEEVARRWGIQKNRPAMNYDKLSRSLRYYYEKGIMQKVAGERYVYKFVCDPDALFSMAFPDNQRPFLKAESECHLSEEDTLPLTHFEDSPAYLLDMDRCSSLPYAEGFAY
sequence,measurement,setting,value
GCCGCC,binding signal,FLI1,"1.21 fold enrichment (6-mer frequency, TF over GST control)"
same,binding signal,ELK1,"1.1 fold enrichment (6-mer frequency, TF over GST control)"
same,binding signal,GABPA,"1.16 fold enrichment (6-mer frequency, TF over GST control)"
same,binding signal,ERG,"1.02 fold enrichment (6-mer frequency, TF over GST control)"
same,binding signal,ELF1,"1 fold enrichment (6-mer frequency, TF over GST control)"
same,binding signal,EHF,"1.05 fold enrichment (6-mer frequency, TF over GST control)"
same,binding signal,SPI1,"1.13 fold enrichment (6-mer frequency, TF over GST control)"
same,binding signal,ELK3,"1.15 fold enrichment (6-mer frequency, TF over GST control)"
same,binding signal,ETV5,"1.04 fold enrichment (6-mer frequency, TF over GST control)"
same,binding signal,ELF4,"1.08 fold enrichment (6-mer frequency, TF over GST control)"
same,binding signal,ELF3,"1.08 fold enrichment (6-mer frequency, TF over GST control)"
same,binding signal,ETV1,"1.12 fold enrichment (6-mer frequency, TF over GST control)"
same,binding signal,ERF,"1.03 fold enrichment (6-mer frequency, TF over GST control)"
same,binding signal,ETV3L,"1 fold enrichment (6-mer frequency, TF over GST control)"
same,binding signal,ETS2,"1.01 fold enrichment (6-mer frequency, TF over GST control)"
same,binding signal,ETV7,"1.03 fold enrichment (6-mer frequency, TF over GST control)"
same,binding signal,ETV3,"1.11 fold enrichment (6-mer frequency, TF over GST control)"
same,binding signal,ETV6,"1.02 fold enrichment (6-mer frequency, TF over GST control)"
